# Assay results: ChEMBL document CHEMBL3988442, “University of Dundee, Small-Polar-MMV Screening Library” (2021)
# Screen size: about 48,000 compounds; about 13,000 (27%) showed an effect of 50% or more. The list shows a part of the results.
# System: Wolbachia pipientis
# Experiment: Anti-Wolbachia Cell-Based Screen
# Assay type: functional
# Parameters: scale not given: in the data most compounds retested in dose-response had high values
# Conditions: 5 µM
row,Compound,Percent Effect [%]
1,CCCC(=O)N(CCCN1CCOCC1)c1nc2c(C)c(C)ccc2s1.Cl,4.916
2,COCCN1CCCC2(CCN(c3nc(C)nc4ccsc34)C2)C1=O (configuration not stated),-7.564
3,O=c1c2cccnc2cnn1CC(O)c1cccc(C(F)(F)F)c1 (configuration not stated),6.556
4,CCS(=O)(=O)Cc1ccn(-c2cccc(F)c2)n1,-0.3225
5,COc1ccccc1C(=O)Nc1c(F)c(C(=O)NCCC(C)C)nn1C,138.9
6,CC(=O)c1c(C)cc(C)c(Cn2ccnc2S(C)(=O)=O)c1C,-6.43
7,Cc1cnn(CCNCC(=O)NCC2(c3ccccc3)CC2)c1,75.55
8,CCNc1cc2c(nn1)CCN(C(=O)C1Cc3ccccc3S1)C2 (configuration not stated),-4.507
9,O=C(c1nc(Cc2c[nH]c3ccccc23)no1)N1CCCCC1,107.9
10,CCCNS(=O)(=O)Cc1ccc(Br)cc1,-14.67
11,c1cc(CNCC2CNc3ccnn3C2)cc(N2CCOCC2)n1 (configuration not stated),104.3
12,CC(=O)N1CCC2(CC1)[C@@H]1CN(C(=O)N(C)C)C[C@@H]1C(=O)N2C,-8.179
13,OCC1CCCN1c1cc(NCc2ccsc2)ncn1 (configuration not stated),106
14,O=C(NCCNc1cnccn1)N1CC=C(c2ccc(O)cc2)CC1,-14.06
15,CSCCC1c2nc[nH]c2CCN1Cc1cncn1C (configuration not stated),-0.6967
16,Cc1noc([C@]23COC[C@H]2CN(C(=O)Cc2ccsc2)C3)n1,110.7
17,CC(C)CCn1cc(C(C(=O)O)N2CCCN(C3CCCC3)CC2)cn1 (configuration not stated),99.16
18,Cc1ccc2c(n1)N(CC1CC1)CCN(C(=O)NC1CC1)C2.O=C(O)C(F)(F)F,-6.473
19,CS(=O)(=O)NC1CCN(C(=O)c2ccc(Br)o2)C1 (configuration not stated),-2.031
20,C=C(C)CNc1ccc(C(=O)N(CC)Cc2nccn2C)cn1,-22.79
21,CC(=O)N1CCN(Cc2ccc3c(c2)OCCO3)CC(O)C1 (configuration not stated),-5.239
22,CC1c2ncc(Cn3cncn3)n2CCN1C(=O)c1ccccn1 (configuration not stated),114.5
23,Cc1cc(C)cc(N(C)S(=O)(=O)c2cc(C(=O)O)cs2)c1,-4.793

row,Compound,Percent Effect [%]
1,CC(C)c1cc(C(=O)NCC(O)C2CCOCC2)nn1C(C)(C)C (configuration not stated),-4.207
2,Cn1cccc1C(=O)N1CCC2(CC1)CC(N1CCOCC1)C2.O=C(O)C(F)(F)F,103.3
3,CC1COCCN1Cc1nc(Cc2ccccc2)no1 (configuration not stated),106.6
4,CC(C)CCNc1nnc(C(C)C)s1,-2.433
5,Cn1c(CN2CCCc3cc(F)cc(F)c32)cc(=O)n(C)c1=O,98.13
6,Cc1cc(C)n(CC2CCCN2C(=O)Cc2cn3ccsc3n2)n1 (configuration not stated),5.291
7,O=C1CC(NS(=O)(=O)c2ccccc2)CN1Cc1ccccc1 (configuration not stated),4.424
8,Cc1ccsc1CNC(=O)CSc1nnc[nH]1,-7.3
9,Cc1ccc(O)c(C(=O)N2CCC(CNC(=O)OC(C)(C)C)C2)c1 (configuration not stated),18.78
10,CC1CCN(CCCNS(=O)(=O)c2cc(F)cc(F)c2)CC1.Cl,-12.88
11,Cc1ccsc1C(=O)Nc1cnn(CC(=O)NC2CCCC2)c1,2.464
12,Cc1ccc(O)c(CNC2CCc3nc(C)nn3C2)n1 (configuration not stated),92.84
13,Fc1ccc(NCc2ncc[nH]2)cc1Br,-22.04
14,Cn1nnc2c1C(COCC1CC1)CN(C(=O)CC1=CCCCC1)C2 (configuration not stated),-19.61
15,COCc1ccc(C(=O)N2CCCN(Cc3ccc(F)cc3)CC2)s1,2.247
16,CCc1cc(CN(C)C(=O)c2nnc(CN(C)C)o2)on1,-21.92
17,O=C(NCc1cc2ccccc2s1)c1cc(CN2CCCC(O)C2)on1 (configuration not stated),4.701
18,CC1CCN(CC(=O)NC(C#N)c2cnn(-c3ccccc3)c2)CC1 (configuration not stated),-3.926
19,CN(C)Cc1nnc(C2CCCN(c3cc(C(F)(F)F)ccn3)C2)n1C (configuration not stated),-6.748
20,COc1cccc(CN(C)C(C)c2ccon2)c1OCCn1ccnc1 (configuration not stated),6.714
21,CCC(=O)NC1CCCN(C(=O)c2ccc(OCC3CC3)nc2)C1 (configuration not stated),-1.285
22,Cc1oc(-c2nc(C#N)c(N(C)C)o2)cc1S(=O)(=O)N1CCCC1,17.91
23,CCSc1ncc(CN2CCN(c3nc(C)ncc3C)CC2)cn1,0.05242

row,Compound,Percent Effect [%]
1,O=C1C(NCc2nnc3n2CCCC3)CCN1c1ccccc1 (configuration not stated),4.078
2,CCCN1CCCC2(CCN(Cc3noc(C4CCCC4)n3)C2)C1=O (configuration not stated),-0.09411
3,Cc1cc(F)ccc1N1CCCC(NC(=O)CCc2ccncc2)C1 (configuration not stated),111.2
4,COC(=O)c1cccc(C2CNCCN2C)c1 (configuration not stated),77.97
5,CCc1c(C(=O)N2CC[C@H](N3CCOCC3)[C@H](CCCO)C2)csc1C,-10.58
6,CCn1c(C)nnc1SCCNC(=O)CC1CCc2ccccc21 (configuration not stated),-3.198
7,O=C(NCc1ccc2c(c1)CCCO2)c1cn2c(n1)CNCC2,-2.912
8,Cc1cc(C2CCCN(CCCS(=O)(=O)c3ccccc3)C2)n[nH]1 (configuration not stated),-3.796
9,Cc1cc(-c2nccs2)nc(C2CCN(Cc3ccccn3)CC2)n1,103.9
10,O=C(NCCc1ccccc1)N1CC[C@@H]2CNS(=O)(=O)[C@@H]2CC1,-17.14
11,CCn1cc2c(n1)C(COCC1CC1)CN(c1ccc(C)nn1)C2 (configuration not stated),10.52
12,COc1ccccc1-c1nnc([C@H]2CCN(C(C)=O)C2)o1,4.286
13,CC(C)(O)CN1CCN(C(=O)C2CSc3ccccc3O2)CC1 (configuration not stated),-0.7844
14,CCCn1nc(C)c(-c2cncn2CCN(C)C2CCCC2)c1C.Cl,99.02
15,CCOCC1CCCN(C(=O)NCc2ccc(-c3ccn[nH]3)cc2)C1 (configuration not stated),107.6
16,C=Cc1cccc(CN2C[C@@H](CN(C)CC)[C@@H](CO)C2)c1,-5.546
17,CCOc1ccc(C(=O)N2Cc3cnc(CC)nc3C2)o1,-12.82
18,COc1ccc2c(c1)C(C(=O)N(C)CCCc1nccn1C)CC(=O)N2 (configuration not stated),9.372
19,NC(=O)c1nc(-c2cccc(Cl)c2)oc1N,102.5
20,CCc1c(C)nc2cc(C3CCN(Cc4cccnc4)C3)nn2c1O (configuration not stated),85.92
21,N#Cc1nccnc1NCCC1CCN(CC(F)(F)F)CC1,-10.09
22,CN(Cc1cccc(C(=O)Nc2ccnn2C)c1)CC1(C)COC1,30.85
23,CN1CC2(CCN(C(=O)c3ccc(=O)n(C)c3)CC2)CC1=O,119.6

row,Compound,Percent Effect [%]
1,Cc1cc(C(=O)Nc2ccc(CN3CCOCC3)cn2)n(C)n1,-8.587
2,CC1CCN(C(=O)c2cc(NC(=O)c3ccccc3)n(C)n2)CC1,70.66
3,O=c1[nH]c2nc(NC3CC3)ncc2c(=O)n1-c1ccc(F)cc1,8.247
4,Cc1noc([C@@]23CCO[C@@H]2CCN(C(=O)c2cc(C)c(C)s2)C3)n1,6.303
5,CN(c1ccc(C(C)(C)C)cc1)S(=O)(=O)c1cc(C(=O)O)cs1,-4.452
6,Cc1ncc(CN2CCCC2)c2cc(C(=O)c3ccc(Br)cc3)oc12.Cl,139.8
7,O=C(c1ccco1)N1C[C@H]2CCCN(C(=O)c3ccsc3)[C@H]2C1,-8.905
8,CCc1nc(C)sc1C(=O)N1CCN(c2ncccc2C)CC1,34.17
9,Cc1c[nH]c(C2CN(Cc3ccccc3C(=O)O)CCO2)n1 (configuration not stated),102.8
10,CN(C)C(=O)CCCNc1ncc2c(n1)CCN2c1ccccc1,-14.16
11,COc1cc(CC(O)CO)c(OC)c2c1OCO2 (configuration not stated),13.41
12,Cc1nc(CN2CC[C@H]3[C@H]2CCN3c2nncs2)cs1.O=C(O)C(F)(F)F.O=C(O)C(F)(F)F,10.04
13,CN1Cc2ccccc2CC1C(=O)N1CCN(CCS(C)(=O)=O)CC1 (configuration not stated),0.38
14,Cn1ncc2c(=O)[nH]c(CN(Cc3cccc(F)c3)C3CC3)nc21,7.175
15,O=C(Cc1ccc(F)cc1Cl)N1CC[C@H](CO)[C@@H](O)C1,3.077
16,CC(C)NC(=O)[C@@H](NC(=O)N1CCN(c2ccc(Cl)cc2)CC1)C(C)C,-4.425
17,Cc1cccc2c(=O)n(C(C)Cc3cccnc3)cnc12 (configuration not stated),5.15
18,Cc1ncc(C)c(N2Cc3cnn(Cc4ccc(F)cc4)c3C2)n1,15.3
19,Cc1ccc(OCC(C)NS(C)(=O)=O)cc1 (configuration not stated),1.319
20,COC[C@H](C)Nc1cc(C)c2ccc(SC)cc2n1,11.13
21,CCn1ncc2c1C(COC)N(C(=O)CCc1ccccc1)CC2.O=C(O)C(F)(F)F (configuration not stated),87.3
22,O=C(O)C(F)(F)F.O=C1CCC2(CCCN(C(=O)c3ccccn3)CC2)N1 (configuration not stated),-22.06
23,O=C(O)C(F)(F)F.O=C(O)C(F)(F)F.c1cnn(CCCO[C@@H]2CC[C@H]3[C@H]2OCCN3CC2CC2)c1,100.5
